The results in this text go back to PubChem BioAssay (NCI).

About 83,000 compounds went through this panel and 20% of them were active in at least one assay; those are over-represented in the sample as a whole.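 Cells were grown in 96-well plates and exposed to the test compound at a single concentration for 48 hours; results are reported as percent growth, with values below 10 considered active.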 Values without a mark were called inactive. Active and inactive are the calls of the source.

Among the test systems are T-47D breast; BT-549 breast; MDA-MB-435 melanoma; SW-620 colon; MCF7 breast; HCT-116 colon; KM12 colon; HCC-2998 colon.
Common to all, as to experiment: NCI-60 one-dose screen, 48 h (100 = growth as untreated, 0 = no growth, -100 = all killed)
Holding throughout (details): 10 µM

Take `COC1=CC(=O)OC(c2ccc(OC)cc2)C1` (stereo unspecified): the growth is 101% in the assay on T-47D breast; 105% in the assay on BT-549 breast; 114% in the assay with MDA-MB-435 melanoma; 102% in the assay with SW-620 colon; 99.8% in the assay on MCF7 breast; 108% in the assay with HCT-116 colon. Moreover, the growth with KM12 colon was 102%.
On to `CCn1c(SC/C(=N/O)c2ccccc2)nnc1-c1ccccc1`, for which the growth in the assay on T-47D breast is 120%; in the assay on BT-549 breast, 115%; in the assay on MDA-MB-435 melanoma it was 105%; in the assay with SW-620 colon, 98.7%; in the assay with MCF7 breast, 112%; in the assay on HCT-116 colon, 101%. The growth is 96.6% with HCC-2998 colon and 110% in the assay with KM12 colon.
`COc1ccc(C(c2ccc(OCCN(C)C)cc2)c2cc3ccccc3c3ccccc23)cc1` (stereo unspecified): the growth was 21.8% with T-47D breast; 93% with BT-549 breast; -25.4% (active) in the assay with MDA-MB-435 melanoma; -46.6% (active) in the assay with SW-620 colon; 2.13% (active) with MCF7 breast; -75% (active) in the assay on HCT-116 colon. The growth was -19.7% (active) in the assay on HCC-2998 colon and 19.3% in the assay on KM12 colon.
Regarding `COc1cccc(N=Nc2cccc(OC)c2)c1`, the growth with T-47D breast is 70.2%; in the assay on BT-549 breast, 85%; in the assay on MDA-MB-435 melanoma, 98.6%; in the assay with SW-620 colon it was 94.2%; in the assay with MCF7 breast, 78.8%; in the assay on HCT-116 colon, 84.8%. Also, the growth in the assay on HCC-2998 colon is 88.6%; in the assay with KM12 colon it was 95.8%.
In the case of `COc1ccc(-c2nn(-c3cccc(Cl)c3)cc2-c2nc(N)[nH]c(=O)c2C#N)cc1`, the growth with T-47D breast was 58.7%; in the assay with BT-549 breast, 64%; in the assay on MDA-MB-435 melanoma, 2.16% (active); with SW-620 colon, 83.2%; in the assay with MCF7 breast, 51%; in the assay on HCT-116 colon it was 58%. Also, the growth in the assay with HCC-2998 colon is 80.9%; in the assay on KM12 colon, 56%.
For `C#C[C@]1(O)CCC2C3CCc4cc(OC5CCCC5)ccc4C3CC[C@@]21C` (stereo partly specified), the growth in the assay on T-47D breast was 84%; in the assay on BT-549 breast, 105%; in the assay on MDA-MB-435 melanoma, 94.8%; in the assay with SW-620 colon it was 53.4%; with MCF7 breast, 74.3%; in the assay with HCT-116 colon it was 68.6%. In addition, the results for the growth in the assay with HCC-2998 colon and with KM12 colon were 74.1% and 34.1%, respectively.
In the case of `COc1cc(C(=O)/C(C)=C/c2c[nH]c3ccccc23)cc(OC)c1OC`, the growth with T-47D breast was 53%; with BT-549 breast it was -9% (active); in the assay on MDA-MB-435 melanoma it was 5.74% (active); in the assay with SW-620 colon, 29.9%; with MCF7 breast, 15.4%; in the assay with HCT-116 colon it was 2.11% (active). In addition, the growth is 15.2% with HCC-2998 colon and 16.5% in the assay on KM12 colon.
On to `CCOC(=O)C1=CSC2=NC3=C(CCC/C3=C\c3ccc(Cl)cc3)C(c3ccc(Cl)cc3)N12` (stereo unspecified), for which the growth is 77.4% in the assay on T-47D breast; 98.4% with BT-549 breast; 79.1% in the assay on MDA-MB-435 melanoma; 100% in the assay with SW-620 colon; 31.3% with MCF7 breast; 49.7% with HCT-116 colon. For the same compound, the results for the growth in the assay with HCC-2998 colon and in the assay with KM12 colon were 101% and 66.7%, respectively.
Consider `CCc1ccc(-c2ccc(-n3nc(C)c4c(N)nc(Cc5ccccc5)nc43)cc2)cc1`, for which the growth is 49.7% in the assay with T-47D breast; 72% with BT-549 breast; 82.7% in the assay on MDA-MB-435 melanoma; 77.8% in the assay with SW-620 colon; 58.1% in the assay with MCF7 breast; 59.1% with HCT-116 colon. For the same compound, the growth with KM12 colon was 53.5%.
On to `C=C(NC(=O)C(=C)NC(=O)c1csc(C2=NC3c4csc(n4)C4NC(=O)c5csc(n5)C(C(C)(O)C(C)O)NC(=O)C5CSC(=N5)C(=CC)NC(=O)C(C(C)O)NC(=O)c5csc(n5)C3(CC2)NC(=O)C(C)NC(=O)C(=C)NC(=O)C(C)NC(=O)C(C(C)CC)NC2C=Cc3c(C(C)O)cc(nc3C2O)C(=O)OC4C)n1)C(N)=O` (stereo unspecified), for which the growth in the assay with T-47D breast was 40.4%; in the assay with BT-549 breast, 0.0683% (active); in the assay with MDA-MB-435 melanoma it was 4.84% (active); in the assay on SW-620 colon it was 1.83% (active); in the assay with MCF7 breast it was 16.7%; in the assay on HCT-116 colon, -70.9% (active). For the same compound, the growth in the assay with HCC-2998 colon was 79.3%; with KM12 colon, 28.3%.
As for `Cc1c(O)c(=O)ccn1C1CCC(CC2CCC(n3ccc(=O)c(O)c3C)CC2)CC1` (stereo unspecified), the growth is 32.3% in the assay with T-47D breast; 31.5% in the assay with BT-549 breast; 33.3% with MDA-MB-435 melanoma; 43.1% in the assay with SW-620 colon; 15.9% with MCF7 breast; 28.4% in the assay on HCT-116 colon. Besides, the growth in the assay with HCC-2998 colon is 55.6%; in the assay with KM12 colon it was 46.5%.
With `CC[C@@H](C(=O)[C@H](C)[C@H](O)[C@@H](C)[C@H]1O[C@H]([C@@H](CC)C(=O)O)CC[C@H]1C)C1O[C@]2(C=C[C@@H](O)[C@]3(CC[C@@](C)([C@H]4CC[C@](O)(CC)[C@H](C)O4)O3)O2)[C@H](C)C[C@@H]1C` (stereo partly specified), the growth in the assay on T-47D breast is 25.5%; in the assay on BT-549 breast, 6.06% (active); in the assay on MDA-MB-435 melanoma it was -16.3% (active); in the assay on SW-620 colon it was 24%; in the assay on MCF7 breast it was 3.7% (active); with HCT-116 colon it was 22.2%. Moreover, the growth in the assay with HCC-2998 colon was 8.29% (active); in the assay with KM12 colon it was 24.5%.
In the case of `CC(C)Cc1ccc([C@H](C)C(=O)O)cc1`, the growth is 102% with T-47D breast; 107% with BT-549 breast; 103% in the assay with MDA-MB-435 melanoma; 110% in the assay on SW-620 colon; 94.8% in the assay on MCF7 breast; 103% in the assay on HCT-116 colon. Further, the growth with KM12 colon is 108%.
Regarding `CCc1cc(Cl)c(OC)c(C(=O)NCC2CCCN2CC)c1O` (stereo unspecified), the growth in the assay on T-47D breast was 80.9%; with BT-549 breast, 89.2%; with MDA-MB-435 melanoma, 92.7%; with SW-620 colon, 91.7%; with MCF7 breast it was 95.8%; in the assay with HCT-116 colon it was 88.5%. In addition, the growth is 96.4% in the assay on HCC-2998 colon and 101% in the assay with KM12 colon.
In the case of `COC(=O)CC[C@@H](C)[C@H]1CC[C@H]2[C@@H]3CC[C@@H]4C[C@H](O)CC[C@]4(C)[C@H]3C[C@H](O)[C@]12C`, the growth is 89.2% in the assay with T-47D breast; 96.4% with BT-549 breast; 118% with MDA-MB-435 melanoma; 107% with SW-620 colon; 84.8% with MCF7 breast; 86.7% in the assay on HCT-116 colon. In addition, the growth with KM12 colon is 102%.
